Test systems include NCI-H23 lung; NCI-H226 lung; NCI-H322M lung; HOP-62 NSCLC; NCI-H460 lung; HOP-92 NSCLC; NCI-H522 lung; A549/ATCC NSCLC; 786-0 renal; COLO 205 colon.
What all share (assay): NCI-60 one-dose screen, 48 h (100 = growth as untreated, 0 = no growth, -100 = all killed)
Holding throughout (conditions): 10 µM unless noted

SMILES strings stand for the structures. The panel holds about 83,000 compounds, 20% with a hit somewhere; the sample as a whole holds those more often.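 The endpoint reported here, percent growth, reads 100 for growth as untreated, 0 for no net growth and -100 for all cells dead.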 A number with no mark means an inactive call. Calls of active or inactive are those of the source. How the source made its calls: active means growth percent below 10; inactive means the rest.

As to `O=C(Nc1cccc(-n2cc(-c3ccncc3)c(-c3ccc(Cl)c(O)c3)n2)c1)Nc1ccc(Cl)c(Cl)c1`, the growth in the assay with NCI-H23 lung was 13.5%; in the assay with NCI-H226 lung, 24.7%; with NCI-H322M lung, 40.6%; in the assay with HOP-62 NSCLC it was 34.4%; with NCI-H460 lung, 6.5% (active); with HOP-92 NSCLC, -20.2% (active). The growth with NCI-H522 lung was -6.8% (active); with A549/ATCC NSCLC it was 4.51% (active); in the assay on 786-0 renal it was 30.1%; in the assay on COLO 205 colon it was 30.2%.

Regarding `COc1ccc(/C=C2\CN(Cc3cn(CCNc4ccnc5cc(Cl)ccc45)nn3)C/C(=C\c3ccc(OC)c(OC)c3)C2=O)cc1OC`, the growth is 48% with NCI-H23 lung; 17% in the assay with NCI-H226 lung; 44.7% in the assay on NCI-H322M lung; -7.73% (active) in the assay on HOP-62 NSCLC; -28.5% (active) in the assay with NCI-H460 lung; -16.1% (active) in the assay on HOP-92 NSCLC. The growth is -67.8% (active) in the assay with NCI-H522 lung, 22.7% with A549/ATCC NSCLC, 15.9% in the assay on 786-0 renal and 10.1% in the assay on COLO 205 colon.

Turning to `Cc1c(C(N)=O)sc2c1c(=O)n(Cc1ccccc1)c1nnc(Nc3ccccc3)n21`, the growth with NCI-H23 lung was 101%; in the assay on NCI-H226 lung, 106%; with NCI-H322M lung it was 105%; in the assay on HOP-62 NSCLC, 89.1%; with NCI-H460 lung, 119%; in the assay on HOP-92 NSCLC it was 101%. Further, the growth with NCI-H522 lung is 87.1%; in the assay on A549/ATCC NSCLC, 94.4%; in the assay on 786-0 renal it was 105%; in the assay with COLO 205 colon, 101%.

For the compound `O=S(=O)(NCCNc1nccc(-c2c(-c3cccc(O)c3)nc3sccn23)n1)c1ccc(F)cc1`, the growth in the assay with NCI-H23 lung is 87%; in the assay with NCI-H226 lung, 91.8%; in the assay with NCI-H322M lung it was 90.4%; in the assay on HOP-62 NSCLC it was 103%; with NCI-H460 lung it was 67.3%; in the assay with HOP-92 NSCLC, 92.8%. Moreover, the growth is 64.4% in the assay on NCI-H522 lung, 52% in the assay with A549/ATCC NSCLC, 77% with 786-0 renal and 37.6% in the assay with COLO 205 colon.

`Cc1ccc(S(=O)(=O)NCCNc2nccc(-c3c(-c4ccc(O)cc4)nc4sccn34)n2)cc1`: the growth in the assay on NCI-H23 lung is 95.1%; in the assay with NCI-H226 lung, 98.8%; in the assay on NCI-H322M lung, 110%; in the assay with HOP-62 NSCLC, 113%; in the assay on NCI-H460 lung it was 106%; with HOP-92 NSCLC, 101%. The growth was 84% in the assay on NCI-H522 lung, 94.1% with A549/ATCC NSCLC, 97.3% with 786-0 renal and 104% with COLO 205 colon.

On to `CC(C)C1=CC2=C(C=O)C[C@@H]3[C@](C)(CCC[C@@]3(C)C(=O)OCC#CCN3CCCC3)[C@H]2CC1`, for which the growth in the assay on NCI-H23 lung is 62.2%; in the assay on NCI-H226 lung, 75.7%; in the assay with NCI-H322M lung, 96.2%; in the assay on HOP-62 NSCLC, 84.9%; in the assay on NCI-H460 lung, 76.8%; in the assay on HOP-92 NSCLC, 45.9%. In addition, the growth in the assay with NCI-H522 lung is 59.9%; with A549/ATCC NSCLC it was 67.4%; with 786-0 renal it was 75.2%; in the assay with COLO 205 colon, 86.5%.

For the compound `Nc1cc2c(cc1C(=O)c1cccc(F)c1)OCCO2`, the growth was 95.4% in the assay on NCI-H23 lung; 91.4% with NCI-H226 lung; 98.5% in the assay on NCI-H322M lung; 95% with HOP-62 NSCLC; 104% with NCI-H460 lung; 72.9% in the assay with HOP-92 NSCLC. In addition, the growth was 87.3% in the assay with NCI-H522 lung, 91.6% in the assay on A549/ATCC NSCLC, 94% with 786-0 renal and 111% in the assay with COLO 205 colon.

With `CC(C)c1ccc2occ(C=C3C(=O)NC(=O)NC3=O)c(=O)c2c1`, the growth in the assay on NCI-H23 lung was 97.5%; with NCI-H226 lung, 106%; in the assay on NCI-H322M lung, 116%; with HOP-62 NSCLC, 101%; with NCI-H460 lung it was 102%; in the assay with HOP-92 NSCLC, 63%. Besides, the growth in the assay on NCI-H522 lung is 88.7%; with A549/ATCC NSCLC, 100%; in the assay with 786-0 renal, 91.6%; in the assay with COLO 205 colon, 117%.

For `COc1ccc(/C=C2\N=C(c3ccccc3)N(C(=O)c3ccccc3O)NC2=O)cc1`, the growth in the assay with NCI-H23 lung was 89.7%; with NCI-H226 lung, 101%; in the assay on NCI-H322M lung, 105%; with HOP-62 NSCLC it was 99.1%; with NCI-H460 lung, 98.7%; in the assay with HOP-92 NSCLC it was 75.5%. Moreover, the growth in the assay on NCI-H522 lung is 100%; with A549/ATCC NSCLC it was 97.3%; in the assay with 786-0 renal it was 89.8%; in the assay with COLO 205 colon it was 112%.

`CCCCN(CCCC)C(=O)CC`: the growth in the assay with NCI-H23 lung is 102%; with NCI-H226 lung, 104%; in the assay with NCI-H322M lung, 117%; with HOP-62 NSCLC, 119%; with NCI-H460 lung, 108%; with HOP-92 NSCLC it was 96.4%. Moreover, the growth is 114% in the assay on NCI-H522 lung, 106% in the assay on A549/ATCC NSCLC, 102% in the assay on 786-0 renal and 119% in the assay on COLO 205 colon.

On to `CCOC(=O)C1CCNC(=O)C1=O` (stereo not given), for which the growth in the assay with NCI-H23 lung was 107%; with NCI-H226 lung, 97%; in the assay with NCI-H322M lung, 144%; with HOP-62 NSCLC, 112%; in the assay with NCI-H460 lung, 113%; with HOP-92 NSCLC it was 102%. Besides, the growth in the assay with NCI-H522 lung was 116%; with A549/ATCC NSCLC it was 109%; with 786-0 renal, 98%; with COLO 205 colon, 114%.

Turning to `O=C(O)Cc1cccc(=O)c(O)c1C(=O)O`, the growth in the assay with NCI-H23 lung is 108%; in the assay on NCI-H226 lung, 111%; with NCI-H322M lung it was 129%; with HOP-62 NSCLC, 103%; in the assay on NCI-H460 lung it was 124%; in the assay on HOP-92 NSCLC, 103%. For the same compound, the growth in the assay with NCI-H522 lung is 106%; in the assay on A549/ATCC NSCLC, 104%; with 786-0 renal it was 100%; in the assay on COLO 205 colon it was 108%.

Values taken from PubChem BioAssay (NCI).
